# This is a sample that favours compounds with a hit; in the whole collection about 9.5% have one here.
# SARS PLP yeast: qHTS of Yeast-based Assay for SARS-CoV PLP | AID 485353, 2010 | hit rate 0.19% among 330,000 | S. cerevisiae expressing SARS-CoV PLpro, growth rescue | Potency, µM (titrated, usually from 32.9 µM), actives largely listed as activators; also: nearly all actives have a fitted effect of over 55% in size
# NS1 function inh: qHTS Assay for Inhibitors of Influenza NS1 Protein Function. Potency, µM (doses to about 46.1 µM). hit rate 0.4% among 270,000. AID 2326, 2010; also: actives are rising curves; nearly all actives have a fitted effect of over 50% in size
#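 Recovery from NS1-induced slow growth read by OD600 in budding yeast switched to galactose assay medium (pH 6.0, -URA) at 1:100 dilution. Compound 23 nl per well; the matching strain lacking NS1 serves as control.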
# Pf growth 48h: Primary qHTS for delayed death inhibitors of the malarial parasite plastid, 48 hour incubation; P. falciparum luciferase growth in erythrocytes, 48 h; Potency, µM (doses to about 28.7 µM), hits mostly inhibitors; hit rate 5.9% among 310,000; active = well fitted inhibition curve with a large enough effect; inconclusive = small, poorly fitted or top-dose-only effect, or another doubt; inactive = no such curve, though single readings can be large or run the other way
#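 Luciferase-expressing parasites in RBCs, 2% Hct / 0.1% parasitemia final; RPMI 1640 + 0.5% Albumax; 37 C, 5% CO2, one generation; luminescence read-out, lower signal = inhibition.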
# RE007 growth inh: qHTS Assay for Inhibitors of the HIV-1 protein Vpr; S. pombe RE007 Vpr strain, BacTiter-Glo ATP luminescence, 24 h; Potency, µM (series often up to 92.2 µM), hits mostly inhibitors; hit rate 0.21% among 360,000; AID 651644, 2012; active = well fitted falling curve with a large enough effect; inconclusive = small, poorly fitted or top-dose-only effect; inactive = no such curve, though single readings can be large or run the other way; also: nearly all actives have a fitted effect of over 50% in size
#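 Fission yeast RE007 carrying one integrated HIV-1 vpr copy, seeded at OD 0.01 in PMG+AL medium with 23 nL pinned compound. Grown 24 h at 30 degrees; viability read by BacTiter-Glo luminescence after 5 min.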
# Pf growth 96h: Primary qHTS for delayed death inhibitors of the malarial parasite plastid, 96 hour incubation | Potency, µM (highest dose often 28.7 µM), actives largely listed as inhibitors | P. falciparum luciferase reporter growth, 96 h | hit rate 6.9% among 320,000; active = well fitted inhibition curve with a large enough effect; inconclusive = small, poorly fitted or top-dose-only effect, or another doubt; inactive = no such curve, though single readings can be large or run the other way
#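 Erythrocytes infected with luciferase-expressing P. falciparum were dispensed at 2% hematocrit and 0.05% parasitemia (final), then incubated with compounds 96 hours at 37 C in 5% CO2. Luminescence after detection reagent addition reported growth.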
# Numbers stand for hits; n = inactive; u = inconclusive; x = no result shown; [ ] = remark or other dose. Unless noted, calls follow the shape of the full dose curve.
SMILES,SARS PLP yeast,NS1 function inh,Pf growth 48h,RE007 growth inh,Pf growth 96h
Cc1cc(=O)oc2cc(OCC(O)CN3CCN(c4ccc(F)cc4)CC3)ccc12 (stereo not drawn),n,n,n,n,x
Cc1ccc(OCC(=O)Nc2ccc(N3CCN(C(=O)c4ccco4)CC3)cc2)cc1,n,n,u,n,5.22µM
CC1CCN(C2=C(NS(=O)(=O)c3ccc(Cl)cc3)C(=O)c3ccccc3C2=O)CC1,n,n,7.4µM,n,1.5µM
O=C(Cc1ccccc1)Nc1ccc2c(c1)OC1(CCCC1)O2,n,x,n,n,n
O=C(Nc1ccc(N2CCN(Cc3ccccc3F)CC2)cc1)c1ccc([N+](=O)[O-])o1,n,n,1.9µM,n,u
CCO[C@@H]1OC(C(=O)NCc2nc3ccccc3[nH]2)=C[C@H](c2csc3ccccc23)[C@H]1CCCO,n,n,u,n,13.1µM
Cc1cccc(C)c1NC(=O)C1(C)CCC(=O)N1C1CC1 (stereo not drawn),x,x,x,n,x
COc1cc(CNCc2ccccc2)cc(Cl)c1OC,n,n,n,n,n
CCOc1ccc(S(=O)(=O)N2CCCCC2)cc1NC(=O)Cc1ccsc1,n,x,10.4µM,n,11.7µM
COc1ccc(C)cc1NS(=O)(=O)c1ccc2c(c1)n(C)c(=O)n2C,n,n,n,n,5.9µM
COc1cc(/C=N/NC(=O)c2ccc(COc3cc(C)ccc3C(C)C)cc2)cc(OC)c1O,n,n,u,n,u
CC(=O)NC(c1ccc2ccccc2c1)c1ccc2cccnc2c1O (stereo not drawn),n,n,u,u,n
CC1CCC(C(C)C)C(OC(=O)Cn2c(-c3ccccc3)[n+](C)c3ccccc32)C1 (stereo not drawn),n,n,0.47µM,n,n
CC(C)(C)NC(=O)C(c1ccc(O)cc1)N(Cc1ccccc1)C(=O)CCC(=O)Nc1nccs1 (stereo not drawn),n,n,n,n,n
Cc1cccc(C(C)C)c1NC(=O)Cc1ccc(S(=O)(=O)N2CCOCC2)s1,n,x,n,n,u
COCCCn1c(-c2ccc(OC)cc2)cc(C(=O)NC2CCCCCCC2)c1C,n,n,13µM,n,15µM
CCOc1ncccc1C(=O)Nc1ccc(Cl)c(S(=O)(=O)N2CCCC2)c1,n,x,u,n,u
COc1ccc(NC(=S)N2CCN(C(=O)c3ccco3)CC2)cc1,n,n,n,n,0.465µM
CCC(C)NC(=O)CC1Oc2ccc(Cl)cc2NC1=O (stereo not drawn),n,n,x,n,10µM
COCCn1c(SCC(=O)c2c[nH]c3ccccc23)nnc1-c1ccncc1,n,n,u,n,u
O=C(COc1ccccc1)N1N=C(c2cccnc2)CC1(O)C(F)(F)F (stereo not drawn),n,n,u,x,0.928µM
C=CCn1cc(/C=N/Nc2nc3ccccc3[nH]2)c2ccccc21,n,n,u,n,n
CC[C@@H]1C/C=C\Cc2ccccc2[C@@H](C(=O)C[C@H](O)CC(C)=O)OC1=O,n,x,x,n,x
CCc1ccc(OCC(=O)N2CCN(c3ccccn3)CC2)c(Br)c1,n,n,n,u,n
CCOc1ccc(NC(=O)C[n+]2ccc(N(C)C)cc2)cc1,n,n,0.657µM,n,u
SMILES,SARS PLP yeast,NS1 function inh,Pf growth 48h,RE007 growth inh,Pf growth 96h
CCc1ccc(Nc2cc(=O)n(C3CCCCC3)c(=O)[nH]2)cc1,n,n,0.15µM,n,n
C=CCN1C(=O)c2ccccc2Sc2ccc(C(=O)N3CCC4(CC3)OCCO4)cc21,n,n,u,n,10µM
O=C(NCc1cccs1)C1CCN(S(=O)(=O)c2ccc(Br)s2)CC1,n,n,x,n,n
FC(F)Oc1ccc(NC(=S)NNc2ccnc3cc(Cl)ccc23)cc1,n,x,8.28µM,n,u
COc1ccc(S(=O)(=O)N2CCSC2c2ccc(N)cc2)cc1 (stereo not drawn),n,u,n,n,n
Cc1nc2ccccn2c1CN(C)C(=O)C1CCC(=O)N(CCc2cccc(F)c2)C1 (stereo not drawn),n,n,n,n,u
FC(F)(F)c1cc(C(F)(F)F)c2ccc(N/N=C/c3ccccc3)nc2n1,n,n,n,n,0.465µM
Cc1ccsc1/C=N/NC(=S)NCc1ccccc1,n,x,2.9µM,n,n
CC(=O)c1c(C)n(CCO)c2ccc(O)cc12,n,n,n,n,x
Cc1cccc(C2Nc3cccc4cccc(c34)N2)c1,n,n,4.65µM,n,n
C#CCOCCOCCOCCNc1nc(N2CCN(C(=O)Cn3cc(CCCCN)nn3)CC2)nc(N2CCN(C(=O)[C@H]([C@@H](C)CC)n3cc(CCCN=C(N)N)nn3)CC2)n1,n,x,0.74µM,n,u
O=C(Nc1cccc(NC(=O)c2cccc([N+](=O)[O-])c2)n1)c1cccc([N+](=O)[O-])c1,n,n,n,n,u
COc1ccc(N2C(=O)C3C4C=CC(C4)C3C2=O)c(OC)c1 (stereo not drawn),n,u,n,n,x
COc1cccc(NC(=O)C(c2ccccc2)N2CCN(CC(=O)N3CCOCC3)CC2)c1 (stereo not drawn),n,x,u,n,u
CC(NC(=O)c1cc(F)c(F)cc1Cl)C1CC2CCC1C2 (stereo not drawn),n,n,n,n,n
O=[n+]1cc(-c2ccccc2)n([O-])c2c1CCCCC2,n,n,n,n,15µM
CCOC(=O)C1=C(COC(=O)c2ccc(Br)c(S(=O)(=O)N3CCOCC3)c2)NC(=O)NC1C (stereo not drawn),x,x,x,n,x
CCN(CC1COc2ccccc2O1)C(=S)NCCCN(C)C (stereo not drawn),n,x,n,n,10µM
Cc1ccc(C)c(Cn2nnc3c(=O)[nH]c(C(=O)NCC4CCCO4)nc32)c1 (stereo not drawn),n,n,u,n,u
COc1ccc(CCNC(=O)Nc2ccc3nc([C@@H]4O[C@H](CO)[C@@H](O)[C@H](O)[C@H]4O)[nH]c3c2)cc1Br,x,x,x,n[18.4 µM],x
CCOC(=O)N1CCN(CCC(=O)c2ccc(Br)cc2)CC1,n,n,n,35µM,u
CCc1sc(N(C(=O)Cc2ccccc2)c2ccccc2F)nc1-c1ccc(C)cc1,n,n,u,n,10.4µM
Cc1ccc(S(=O)(=O)NC(=O)Nc2ccc(N(C)C)cc2)cc1,n,n,0.738µM,n,0.465µM
CCOc1ccccc1CN1C(=O)c2ccccc2C1C(=O)NC(C)CC (stereo not drawn),n,n,n,n,8.3µM
COc1ccc(C[C@H]2CN3C(=NC[C@H]3Cc3ccccc3)N2CCNC(=O)c2ccc(C)c(Br)c2)cc1,n,n,5.2µM,n,1.7µM
SMILES,SARS PLP yeast,NS1 function inh,Pf growth 48h,RE007 growth inh,Pf growth 96h
CC(=O)Nc1ccc(SCC(=O)c2c(N)n(Cc3ccccc3)c(=O)n(C)c2=O)cc1,n,n,n,n,u
Cc1ccc(N2CCN(C(=S)Nc3ccc(Cl)cc3)CC2)cc1,n,n,n,n,n
CCOC(=O)C1CCN(C(=O)c2ccccc2)c2scc(-c3ccccc3)c2C1=O (stereo not drawn),x,x,x,n,x
CCCCCCSc1ccc([C@@H]2[C@H]3C(=O)N(C)C(=O)[C@H]3[C@]3(C(=O)OC)CCCCN23)cc1OC,n,x,u,n,7.4µM
Cc1ccccc1NC(=O)c1nc(S(C)(=O)=O)ncc1Cl,n,n,n,n,13.1µM
CC1(C(=O)O)CCC2(C)CCC3(C)C(=CC(=O)C4C5(C)CCC(O)C(C)(C)C5CCC43C)C2C1 (stereo not drawn),x,x,n,x,n
